PubChem BioAssay AID492953 (The Scripps Research Institute Molecular Screening Center, 2010)
Screen size: about 340,000 compounds; about 4,200 (1.2%) were called active. The sample as a whole holds a higher share of actives than the screen did. Values without a mark were called inactive.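 How the source made its calls: active means inhibition above the mean of all tested compounds plus 3 SD (cut at about 24% in these data); inactive means the rest.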

Each compound was assayed against Platelet-activating factor acetylhydrolase IB subunit alpha2 (Homo sapiens) (UniProt P68402) (assay: inhibition of PAF acetylhydrolase 1b subunit 2 – biochemical, fluorescence polarization, human, primary screen (AID 492953;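 further: 0% = enzyme with DMSO and 100% = wells lacking PAFAH1B2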)). Settings: recombinant PAFAH1B2, FP-rhodamine activity probe, at 3.39 µM, stronger effect = higher value.
Platelet-activating factor acetylhydrolase IB subunit alpha2 (Homo sapiens), sequence (P68402 whole entry, looked up): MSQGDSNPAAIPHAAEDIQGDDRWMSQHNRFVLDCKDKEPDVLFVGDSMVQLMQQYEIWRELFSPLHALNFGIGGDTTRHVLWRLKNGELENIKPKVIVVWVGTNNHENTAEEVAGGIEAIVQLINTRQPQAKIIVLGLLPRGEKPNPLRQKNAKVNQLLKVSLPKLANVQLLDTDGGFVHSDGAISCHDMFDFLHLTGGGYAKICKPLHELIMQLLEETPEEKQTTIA
For `O=C(O)c1[nH]c2ccccc2c1C(c1cccc(O)c1)c1c(C(=O)O)[nH]c2ccccc12`, the inhibition was 94.6% (active).
In the case of `Cc1ccc(CSc2nc(-c3ccccc3)c(C#N)c(=O)[nH]2)cc1`, the inhibition is reported as 24.4% (active).
Work on `CCOC(=O)N1CCN(c2c(NCCCN3CCCC(C)C3)c(=O)c2=O)CC1` (stereo not drawn) yielded an inhibition of -3.22%.
In the case of `Nc1ccc2c(c1)C(=Cc1cccnc1)c1ccccc1-2`, the inhibition is reported as 6.17%.
`CCOC(=O)C1CCN(C(=O)Nc2ccc(Cl)cc2)CC1` was tested, and the inhibition was 2.4%.
In the case of `COc1ccc(S(=O)(=O)N2CCOCC2)cc1C(=O)NC1CCCCC1`, the inhibition is reported as 2.51%.
In the case of `COc1cc(CNc2ncn[nH]2)ccc1OCc1ccccc1C`, the inhibition is reported as -0.89%.
`O=C(O)CCCCCCCCCC[n+]1ccccc1` was tested, and the inhibition was 1.11%.
In the case of `CC1=CC(=NNS(=O)(=O)c2ccc([N+](=O)[O-])cc2)CC(C)(C)C1`, the inhibition is reported as 31.9% (active).
`C/C(=N\NC(=O)Cc1ccccc1[N+](=O)[O-])c1cccnc1` showed an inhibition of 4.87%.
`N/C(=N\OC(=O)CCc1ccccc1)c1cccnc1` was tested, and the inhibition was 1.52%.
Work on `O=C(CNC(=O)c1ccc(-c2ccccc2)cc1)OCc1ccc(Cl)cc1` yielded an inhibition of 1.38%.
`CCCCNC(=O)N1CCN(S(C)(=O)=O)CC1` gave an inhibition of 3.98%.
`Cc1cc(NC(=O)CSc2nc3ccccc3n2CC(C)C)no1` gave an inhibition of 4.62%.
`O=c1[nH]c2ccccc2s1` gave an inhibition of 4.32%.
Compound `Cn1cc(C2OC(=O)c3ccccc32)c2ccccc21` (stereo not drawn) has an inhibition of 0.55%.
For `C=CCNC(=O)CCCOc1cccc(C)c1`, the inhibition was -2.13%.
For `CN(C)c1ccc(S(=O)(=O)NCC(=O)NCC2CCCCC2)cc1[N+](=O)[O-]`, the inhibition was 8.33%.
Compound `CCn1cc(C(=O)NC2CCCCCC2)c(=O)c2cc(S(=O)(=O)N3CCCCC3)ccc21` has an inhibition of 0.07%.
In the case of `CN(O)C(=S)c1ccccc1`, the inhibition is reported as -1.16%.
Work on `CC(C)C[C@H]1CN([C@@H](CC(C)C)CN2CCC[C@@H]2CN2C(=O)C(=O)NC[C@@H]2Cc2ccccc2)C(=O)C(=O)N1CCc1ccccc1` yielded an inhibition of 1.5%.
Compound `O=C(c1ccc2c(c1)C(=O)N(Cc1ccncc1)C2=O)N1CCN(S(=O)(=O)c2ccc(OC(F)(F)F)cc2)CC1` has an inhibition of 5.75%.
`COc1ccccc1C(=O)Nc1ccnn1C1CCN(Cc2cnn(C)c2)CC1` gave an inhibition of 4.33%.
`COc1ccc(-c2cc(=O)oc3cc(OCC(=O)N[C@@H](Cc4c[nH]c5ccccc45)C(=O)O)ccc23)cc1` showed an inhibition of 4.23%.
Compound `CC(=O)OCC(=O)C1(O)CCC2C3CC(C)C4=CC(=O)CCC4(C)C3C(O)CC21C` (stereo not drawn) has an inhibition of 1.34%.
Work on `Cc1ccc(C(=O)NCC(=O)OCC(=O)NC2CCCCCCC2)cc1` yielded an inhibition of -0.8%.
`Cc1c(NS(=O)(=O)c2cccc(C(=O)Nc3ccc(SC(F)F)cc3)c2)c(=O)n(-c2ccccc2)n1C` showed an inhibition of 5.1%.
With `Cc1cccc(OCCNC(=O)CSc2ccc(C(F)(F)F)cc2[N+](=O)[O-])c1` the inhibition was 27.4% (active).
`NC(=O)NCCCC(=O)O` showed an inhibition of 4.24%.
With `CCOC(=O)c1cccc(NC(=O)CCn2nnc3ccccc32)c1` the inhibition was 1.37%.
Compound `C=C(C)c1cccc(C(C)(C)NC(=O)NC2CCCC2)c1` has an inhibition of 4.81%.
Compound `CCn1c(SCC(=O)Nc2nc(C)cs2)nnc1C(C)NC(=O)c1ccccc1` (stereo not drawn) has an inhibition of 8.33%.
Compound `COc1ccc(Cl)cc1C=CC=Nc1ccc(S(N)(=O)=O)cc1` has an inhibition of -2.05%.
`O=C(CNCc1ccc(F)cc1)Nc1ccccc1-c1ccccc1` was tested, and the inhibition was 24.4% (active).
`COCCNC(=O)NC(=O)COC(=O)C1(c2ccc(Cl)cc2)CC1` was tested, and the inhibition was 26.9% (active).
Compound `CCOC(=O)c1c(NC(=O)CSc2nnc(CN3CCOCC3)n2C)sc2c1CCCC2` has an inhibition of -1.06%.
`CC1(C)Cc2ccccc2-c2nc(CN3CCOCC3)[nH]c(=O)c21` was tested, and the inhibition was 6.87%.
For `CNC(=O)/C(=C\C=C\c1ccccc1)NC(=O)c1ccc([N+](=O)[O-])cc1`, the inhibition was -3.09%.
`Cc1ccc(C(=O)OCC(=O)NCc2ccc3c(c2)OCO3)s1` gave an inhibition of -1.11%.
Work on `COc1ccc(CCNS(=O)(=O)c2cccc([N+](=O)[O-])c2)cc1` yielded an inhibition of 13.1%.
Work on `CC(C)(C)c1ccc(C(=O)N2CCN(CCNC(=O)C(=O)Nc3ccc(F)cc3)CC2)cc1` yielded an inhibition of 0.31%.
`COc1ccc(-c2cc(C(F)(F)F)nc(S(C)(=O)=O)n2)cc1OC` was tested, and the inhibition was -1.46%.
For `O=C(Nc1ccc(F)cc1)C1CCCN(S(=O)(=O)c2ccc(-n3cnnn3)cc2)C1` (stereo not drawn), the inhibition was 0.34%.
`COc1ccccc1N1CCN(C(=O)c2ccc(Cl)c(S(=O)(=O)N3CCCC3)c2)CC1` was tested, and the inhibition was 2.58%.
In the case of `Oc1[nH]c2ccc(Br)cc2c1N=Nc1nn[nH]n1`, the inhibition is reported as 73.3% (active).
`C/C(=N\Nc1ccc(Cl)nn1)c1ccccc1O` showed an inhibition of -0.23%.
For `CC[n+]1c(C)n(-c2ccccc2)c2ccc(NC(C)=O)cc21`, the inhibition was 1.05%.
Work on `CC(=O)Nc1ccc(S(=O)(=O)NCCc2ccccc2)cc1` yielded an inhibition of 3.04%.
`CC(NC(=O)CC1SC(N)=NC1=O)c1ccccc1` (stereo not drawn) showed an inhibition of 3.61%.
In the case of `CCc1ccc2nc3sc(C(=O)Nc4nnc(CC)s4)c(N)c3cc2c1`, the inhibition is reported as 32.2% (active).
In the case of `CCCCNC(=O)CN1C(=O)NC(Cc2ccccc2)(Cc2ccccc2)C1=O`, the inhibition is reported as 2.58%.
`O=C(NC1CCN(S(=O)(=O)c2ccc(F)cc2)CC1)c1ccccc1` gave an inhibition of 2.57%.
`CCOC(=O)N1CCN(c2cc(C)c([N+](=O)[O-])cc2F)CC1` was tested, and the inhibition was 6.77%.
Compound `CCN(CC)C(=O)Oc1ccc(Br)cc1C(=O)Nc1ccc(F)c(Cl)c1` has an inhibition of 7.03%.
`COc1ccc(CC(NC(C)=O)C(=O)NC2CCN(C(=O)Nc3ccc(C#N)cc3)CC2)cc1OC` (stereo not drawn) was tested, and the inhibition was 2.86%.
For `O=c1cc(-c2ccccc2)nc(N2CCCCC2)[nH]1`, the inhibition was -3.66%.
With `COc1ccc(C(=O)Nc2cccc(/C=C(/CCC(=O)O)c3nc4ccccc4s3)c2)cc1` the inhibition was -1.28%.
For `Cc1c(C)c2c(OCC(=O)NCCCO)cc3c(c2oc1=O)CCC(C)(C)O3`, the inhibition was 9.23%.
`O=C1NC2(CCCCCC2)C(=O)N1CCS(=O)(=O)Oc1ccccc1` was tested, and the inhibition was 7.86%.
`O=C(NCc1ccc2c(c1)OCO2)c1c(O)nc2sccn2c1=O` was tested, and the inhibition was 5.79%.
`Cc1ccc(S(=O)(=O)NC2CCCCCC2)cc1` showed an inhibition of 11.5%.
`CC(C)Cn1c(N2CCN(C(=O)/C=C/c3ccccc3)CC2)nc2ccccc21` was tested, and the inhibition was 28.8% (active).
In the case of `Cc1ccsc1C(=O)NNC(=O)COc1ccc(Br)cc1`, the inhibition is reported as 24.9% (active).
In the case of `CC(=O)N1CCC(C(=O)OCc2ccc(Cl)cc2)(c2ccccc2)CC1`, the inhibition is reported as 7.86%.
In the case of `O=C(COc1ccc(Cl)cc1)NCCS(=O)(=O)N1CCN(c2ccc(F)cc2)CC1`, the inhibition is reported as 28.6% (active).
For `COc1cc(Cl)c(C)cc1NC(=O)COC(=O)c1cc(SC)ccc1Cl`, the inhibition was -3.93%.
`C=CC[C@@H](CC(=O)N[C@H](CO)Cc1ccccc1)C(=O)N[C@H](C)COC(=O)[C@@H](CC=C)Cc1ccc(F)cc1` was tested, and the inhibition was 26.8% (active).
For `O=C(O)c1cc(S(=O)(=O)N(Cc2ccccc2)c2cccc(C(F)(F)F)c2)ccc1Cl`, the inhibition was 28.5% (active).
For `O=C(Nc1ccccc1)O/N=C1/CCCc2occc21`, the inhibition was 5.12%.
Work on `CCCc1cc(=O)n2[nH]c(SCc3ccccc3)nc2n1` yielded an inhibition of 13.6%.
With `O=C(/C=C/c1ccccc1[N+](=O)[O-])OCC(=O)N1CCCC1` the inhibition was 0.91%.
`O=[N+]([O-])c1ccc(NS(=O)(=O)c2ccccc2)c(Cl)c1` was tested, and the inhibition was 1.95%.
In the case of `Cc1cccc(OCCNC(=S)NC(=O)c2cccnc2)c1`, the inhibition is reported as -2.68%.
`Cc1c(C(=O)OCC(=O)N(CCC#N)c2ccccc2)oc2c1ccc1ccccc12` was tested, and the inhibition was -1.31%.
With `COc1cccc(C=CC(=O)C=CC=Cc2ccccc2)c1` the inhibition was -1.3%.
In the case of `CSC1=NC2(C)CCCCC2C12C=CC(=O)C=C2` (stereo not drawn), the inhibition is reported as 24.6% (active).
`O=C(NCc1cccc(C(F)(F)F)c1)c1cccc(S(=O)(=O)N2CCN(Cc3ccccc3)CC2)c1` was tested, and the inhibition was -9.49%.
Work on `Cc1cc[n+](-c2[nH]c(=O)sc2/C=N/NC(=O)c2ccccc2[O-])cc1C` yielded an inhibition of 8.46%.
For `CCCC1OC23CCCCC2C(C#N)(C#N)C1(C#N)C(=N)O3` (stereo not drawn), the inhibition was 29.1% (active).
`CCOC(=O)[C@H]1[C@H]2COc3ccccc3[C@@H]2N2C(=O)CN(Cc3ccccc3)C(=O)[C@@]12C` was tested, and the inhibition was -3.13%.
With `O=C(COC(=O)Cn1[nH]c(=O)c2ccccc2c1=O)Nc1ncc(Cl)cc1Cl` the inhibition was 2.27%.
In the case of `CC(C)CNC(=O)C1CCCN(S(=O)(=O)c2ccc(-n3cnnn3)cc2)C1` (stereo not drawn), the inhibition is reported as 5.01%.
In the case of `CC(Oc1ccc(Cl)cc1)C(=O)OCC(=O)Nc1ncc(Cl)cc1Cl` (stereo not drawn), the inhibition is reported as 30.6% (active).
In the case of `COc1ccc(CCNC(=O)CN2CCC(n3nnc4cc(F)ccc43)CC2)cc1OC`, the inhibition is reported as 4.75%.
With `Fc1ccc(/C=N/Nc2nc(-c3cccnc3)nc3ccccc23)cc1` the inhibition was 25.3% (active).
`CC1C(C)N(C(=O)CCl)c2ccccc2N1C(=O)CCl` (stereo not drawn) showed an inhibition of 2.69%.
Work on `CCn1c(SCC(=O)NC2CC2)nnc1-c1ccccn1` yielded an inhibition of 8.43%.
`CC1CC(=S)Nc2ccccc2N1Cc1ccccc1` (stereo not drawn) showed an inhibition of 7.13%.
Work on `NS(=O)(=O)c1ccc(N=Nc2c(O)[nH]c3ccc(Br)cc23)cc1` yielded an inhibition of 11.8%.
For `Cc1ccc(S(=O)(=O)N2CCN(C)CC2)cc1C(=O)NC1CCCCC1`, the inhibition was 25.7% (active).
`O=S(=O)(Nc1ncnc2sccc12)c1cccc(F)c1` showed an inhibition of -0.25%.
`CC(C)CC(=O)Nc1nnc(S(=O)(=O)N(C)c2ccc(Cl)cc2)s1` was tested, and the inhibition was 26.6% (active).
`Oc1ccc(N=Nc2nccs2)c(O)c1` was tested, and the inhibition was 35.3% (active).
